# Measurements: PubChem BioAssay AID709 (SRMLSC, 2007)
# The campaign covered roughly 65,000 compounds. About 3,600 (5.5%) were called active. The full list was thinned out, with actives kept by preference. A number with no mark means an inactive call.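 Rule for the calls: active = at 10 µM, mean starting fluorescence two-fold or more over control wells; inactive = the rest.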
# Experiment: intrinsic fluorescence of library compounds, ex339/em460 – biochemical, MLSMR library, data from DPM-DC assay, artefact control, profiling panel (AID 709);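 note: signal is the first read of a kinetic run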
# Settings: compound autofluorescence, ex339/em460 nm, NADH buffer; at 10 µM; stronger effect = higher value; 1 = no-compound wells, NADH background
row,Compound,fluorescence fold increase
1,COc1ccc(NC(=O)CN2CCN(S(=O)(=O)c3ccc(F)cc3)CC2)cc1Cl,1.01
2,O=P(O)(CP(=O)(c1ccccc1)c1ccccc1)c1ccccc1,1.13
3,CC(C)CC(=O)N=C1SC2CS(=O)(=O)CC2N1CCc1ccccc1 (stereo unspecified),1.1
4,Cc1oc(C)c(C(=O)NCCCC(=O)O)c1C(=O)NCCCC(=O)O,1.14
5,COc1ccccc1N1CCN(C(=O)c2cn(-c3ccccc3)nc2-c2cccnc2)CC1,1.12
6,CS(=O)(=O)N(CC(=O)NCc1ccco1)c1ccc2c(c1)OCO2,1.14
7,c1coc(CNc2ncnc3ccccc23)c1,1.1
8,CCCCOC(=O)c1ccc(N2C(=O)CC(N3CCN(C/C=C/c4ccccc4)CC3)C2=O)cc1 (stereo unspecified),1.12
9,C=CCNC(=O)CSc1nc2sc(C)c(C)c2c(=O)[nH]1,1
10,CCCCN(CCCC)C(=O)CCS(=O)(=O)c1ccc2c(c1)n(C)c(=O)c(=O)n2C,1.23
11,CC(=O)c1sc2nc(SCC(=O)N3CCCCC3)[nH]c(=O)c2c1C,2.68 (active)
12,Cc1cccc2cc(C#N)c(N3CCCC3)nc12,1.58
13,O=C(NCc1ccco1)C1CCCN(S(=O)(=O)c2cnc[nH]2)C1 (stereo unspecified),1.08
14,CCC(=O)N(Cc1cc2cc(OC)ccc2[nH]c1=O)c1ccccc1C,3.71 (active)
15,CSc1nnc(CNC(=O)c2ccccc2)n1-c1ccc(F)cc1,1.11
16,COc1cc(NC(=O)N2CCOCC2)cc(OC)c1,1.07
17,CN(c1nc2ccccc2n2c(-c3ccco3)nnc12)S(=O)(=O)c1ccccc1,2.86 (active)
18,N#C/C=C1\Sc2ccccc2C(=O)N1CC(=O)N1CCN(S(=O)(=O)c2ccccc2)CC1,1.1
19,Cc1ccc(-n2nc3cc(Cl)c(NC(=O)c4ccco4)cc3n2)cc1,1.84
20,O=S(=O)(O)CCN1CCOCC1,1.15
21,CCOc1ccc(N(CC(=O)OC)S(=O)(=O)c2c(C)noc2C)cc1,1.1
22,COc1ccc(C(C(O)C(=O)c2c[nH]c3ccccc23)N2CCN(c3ccccc3)CC2)cc1 (stereo unspecified),1.15

row,Compound,fluorescence fold increase
1,CCCCc1cc(=O)oc2cc(C)cc(OCc3nn[nH]n3)c12,3.84 (active)
2,O=c1oc2cc(O)ccc2cc1-c1ccc(F)cc1,3.81 (active)
3,CC(C)Cn1c(N)c(C(=O)NCc2cccs2)c2nc3ccccc3nc21,3.03 (active)
4,Cc1ccc(OCC(=O)Nc2ccc(-c3nnc(-c4ccco4)o3)cc2)cc1,1.37
5,Cc1ccccc1CSc1nnc(-c2ccccn2)n1N,1.08
6,Cc1cc(NC(=O)c2cc(-c3cccs3)on2)nn1Cc1ccc(Cl)cc1,2.04 (active)
7,COc1ccc2oc(C)c(NC(C)=O)c2c1,1.06
8,Cc1cc(C(=O)CC#N)c(C)n1CC(F)(F)F,1.05
9,O=C1CC2(CCCCC2)Oc2ccc(OCC(=O)N3CCOCC3)cc21,5.15 (active)
10,O=C(CC1OC(=O)c2ccccc21)NC1CCCCC1 (stereo unspecified),1.08
11,CCc1ccc(NC(=O)CSc2nc3ccccc3c(=O)n2CCN2CCOCC2)cc1,1.09
12,O=C(Nc1c2c(nn1-c1ccc(F)cc1)CS(=O)C2)C12CC3CC(CC(C3)C1)C2 (stereo unspecified),1.05
13,Brc1cnc(N2CCCC2)nc1N1CCCCC1,1.08
14,CCCCC(=O)Nc1ccc2c(c1)C(=O)NC2=O,2.11 (active)
15,CC(C)C(=O)N1c2ccccc2NC2=C(C(=O)CCC2)C1c1ccc(N(C)C)cc1 (stereo unspecified),1.05
16,O=C(CSc1nnc(-c2ccccn2)n1-c1ccccc1)Nc1ccc2c(c1)OCO2,1.08
17,CCOC(=O)c1[nH]c2ccc(OC)cc2c1NC(=O)CCN1CCN(Cc2ccccc2)CC1,2.37 (active)
18,O=C(COc1ccccc1F)NC1CC1,1.01
19,CCN1CCc2c(C#N)c(NCc3ccccc3)nc(NCCO)c2C1,2.3 (active)
20,O=c1c2[nH]c3ccc(Cl)cc3c2ncn1Cc1ccccn1,1.12
21,CC(C)Cn1c(CCC(=O)O)ccc1-c1cccs1,3.14 (active)
22,Cc1ccc(S(=O)(=O)NC(C)C(=O)Nc2ccccc2C(=O)N2CCCC2)cc1 (stereo unspecified),1.1

row,Compound,fluorescence fold increase
1,COc1ccc(-c2nc(-c3ccccc3)no2)c(OC)c1,1.12
2,COc1ccc(-c2noc(COc3ccc(Cl)c(C)c3)n2)cc1,1.02
3,O=C(CSc1nnc(-c2ccc(NS(=O)(=O)c3ccccc3)cc2)o1)NCC1CCCO1 (stereo unspecified),1.01
4,CC(=O)Nc1ccc(S(=O)(=O)Nc2ccc(N3CCOCC3)c(F)c2)cc1,1.1
5,CCC(C)(NC(=O)c1ccccn1)C(=O)NC1CCCCC1 (stereo unspecified),1.14
6,CCCCOc1ccccc1/C=c1/sc2nc(-c3oc4ccccc4c3C)nn2c1=O,1.1
7,O=C(c1cc(-c2cccs2)on1)N1CCCCC1,1.16
8,Cc1ccc(C(=O)Nc2ccc3c(c2)OCO3)cc1S(=O)(=O)N1CCCCC1,1.08
9,O=C(CSc1nnnn1C1CCCC1)Nc1ccc2c(c1)OCCO2,1.11
10,Cc1ccc2c(c1)N(CCCC(=O)NCc1cccnc1)C(=O)CO2,1.1
11,O=C(NCc1cccs1)c1ccc2c(c1)ncn2C1CCCC1,1.03
12,Cc1ccc(C(C)C)c(OCc2nnc(SCC(=O)Nc3nccs3)n2C)c1,1.13
13,O=C(CCOc1ccccc1)NCc1ccccc1,1
14,Cc1cc2cc(CNC(=O)c3ccc(S(=O)(=O)N4CCOCC4)cc3)ccc2[nH]1,1.07
15,COCCCNC(=O)c1ccc2c(c1)ncn2-c1ccccc1OC,1.07
16,Cc1ccc(Cn2c(NC(=O)c3ccco3)nc3ccccc32)cc1,1.32
17,O=C(COc1ccc2oc3c(c2c1)CCCC3)Nc1ccccn1,1.06
18,COc1ccc(-c2cc(C(=O)NC(C(=O)O)C(C)C)c(C)o2)cc1OC (stereo unspecified),1.05
19,CCCCn1nnnc1NCc1cc(OC)c(OC)c(OC)c1,1.07
20,CC1CCN(c2oc(-c3ccccc3F)nc2C#N)CC1,2.45 (active)
21,CC(C)Oc1ccc(C(=O)Nc2cc(=O)n(C)c(=O)n2C)cc1,1.01
22,Cc1cc(NC(=O)c2cnn3cccnc23)n(-c2ccccc2)n1,1.13
